Hit rate of the full screen: of about 69,000 compounds, about 8,600 (12%) showed an effect of 50% or more. This is one part of a sample in which strong results are shown more often than they occur.

For the assay, the system named is Plasmodium berghei. As to the kind of experiment: Screen against P. berghei liver stage (PbLuc), transformed with Luciferase, at 10uM. The class given is functional, HepG2. The conditions noted are these: tested at 10 uM.
In the case of `CN(C)Cc1ccnc(NS(=O)(=O)Cc2cccc(F)c2)c1`, the INHIBITION is listed as 27%. For `Cc1cc(C)n(CCCNC(=O)C(C)NC(=O)CC2CCCCC2)n1` (configuration not stated) the value was -7.98%.

With `CC(=O)c1c(F)cccc1N1CCC(CS(N)(=O)=O)CC1`, the INHIBITION was 30.1%. With `Cc1nn(C)cc1CC(C#N)C(=O)Nc1cccc(O)c1` (configuration not stated), the INHIBITION is listed as 3.58%.

As to `O=S(=O)(NCc1ccnc(-n2ccnc2)c1)c1cncc(Cl)c1`, the INHIBITION is 15.2%. For `CN1CCC(N(CCc2ccccc2)C(=O)c2ccoc2)CC1`, the INHIBITION was 32.8%.

For the compound `COc1cc(CNC(=O)c2cc(S(C)(=O)=O)ccc2C)ccn1`, the INHIBITION was 1.51%.

`O=C1[C@H]2CN(Cc3cccs3)C[C@H]2CN1c1ccsc1`: the INHIBITION is on record as 14.8%. For `CN(C)CCn1c2c(ccc1=O)CCN(C(=O)c1ccoc1)CC2` the value was -73.5%; for `CCS(=O)(=O)CCSc1cccc(C#N)c1`, 7.43%. With `Cc1nc(C2CCCN(c3ncc(Br)cn3)C2)no1` (configuration not stated), the INHIBITION worked out at 19.8%. For `CC(C)NC1CCc2c(ccc(=O)n2CCN2CCOCC2)C1` (configuration not stated) the value was 73.2%; for `CNC(=O)[C@@H]1C[C@H]2CN(Cc3csc(C)n3)C[C@H]2N1C(C)C`, 42.4%. For the compound `Cc1ncoc1C(=O)N1CCOC(Cc2ccccc2)C1` (configuration not stated), the INHIBITION is 55%. For `CCN(Cc1ccc(O)c(C(=O)O)c1)CC1CCOCC1` the value was 7.65%; for `CC1CCc2nc(NC(=O)CN(C)C(=O)c3ccco3)sc2C1` (configuration not stated), 31.4%. `CC(C)CNC(=O)Cc1cnc(-n2cccc2)s1`: the INHIBITION was 28.3%. In the case of `Cc1cccc(CS(=O)(=O)CC(=O)NCCCOC(C)C)c1`, the INHIBITION was 45%.

As for `O=C1CCCCN1CSc1nnnn1-c1ccc(Cl)cc1`, the INHIBITION is 30.4%. For `O=C1N(Cc2ccc(F)c(F)c2)CCCC1(O)CNCC1CCCCC1` (configuration not stated) the value was 68.8%. Consider `CCc1ccc(CNC[C@H]2C[C@@H](CO)N(C)[C@H]2c2ccccc2F)o1`, for which the INHIBITION is -3.96%. The result for `CCCNC(=O)c1cccc(CNCc2csc(C(C)(C)C)n2)c1` reads 77.4%; that for `Cc1ccc(CNCC2CCCN2c2cccnn2)s1` (configuration not stated), -19.9%; that for `Oc1ccc(Cl)cc1CNCc1cccc(C(F)(F)F)c1`, 27.4%.

With `Cc1cc(=O)n2ncnc2n1CC(O)COCc1ccccc1Cl` (configuration not stated), the INHIBITION is 55.4%. The result for `CC(=O)N1CCN(CCNc2snc(Cl)c2C#N)CC1` reads -4.93%. The result for `Cc1noc(C)c1-c1ccc(C2CCCN2C(=O)c2cccnc2)nc1` (configuration not stated) reads -5.71%; that for `CN(C)CCn1c(=O)oc2ccc(NC(=O)CC(C)(C)C)cc21`, -3.95%. Turning to `O=C(Cc1csc(-c2ccccn2)n1)NCCCN1CCCCCC1=O`, the INHIBITION stood at 9.76%. The result for `CCc1ncc2c(n1)CN(C(=O)CNC(=O)C(C)C)C2` reads 10.3%; that for `Cc1nc(C)n(C2CCCN(C(=O)CCc3cn(C)nc3C)C2)n1` (configuration not stated), 21.5%. For `CC(C)c1nc2n(n1)CC(NCc1ccncc1)CC2` (configuration not stated) the value was 0.79%; for `COc1cc(CNC2CCCN(c3ncccn3)C2)cc2c1OCO2` (configuration not stated), -34.8%. The result for `CCOn1c(SC(C)C)nc2ccccc2c1=O` reads 56.3%. `CC(C)(C)n1ncc2c1CCCC2NCc1ccc2ncccc2c1` (configuration not stated): the INHIBITION is recorded as 72.8%. The result for `c1cncc(N2CCOCC3(CCCN(c4nncs4)C3)C2)c1` (configuration not stated) reads 43.2%; that for `C[C@@H]1CN(c2nc3c(cc2C(N)=O)CCC3)CC[C@@]1(O)C1CCC1`, -2.93%; that for `Cc1cc(C(=O)N2C[C@@H](C(=O)O)[C@H](C(C)C)C2)cs1`, 46.1%.

In the case of `CCC(=O)N1CCCCC1c1nc(N(C)C)ncc1-c1cc(C)no1` (configuration not stated), the INHIBITION worked out at 22.5%. For `CCN1CCCC12CCN(C(=O)c1nccn1C)CC2` the value was -26.5%; for `O=C(CN1CCCC1CC(=O)c1ccccc1)NCc1ccccn1` (configuration not stated), 1.93%. With `CCOC(=O)N1CC(=O)N(CCc2ccccc2)CC(O)C1` (configuration not stated), the INHIBITION is recorded as 28.3%. The result for `Cc1ccccc1CN1CC[C@H](c2nnc(-c3cncn3C)o2)C1` reads 5.96%. The result for `CC(NC(=O)C1CC1)c1cc(O)nc(-c2cccnc2)n1` (configuration not stated) reads 10.3035%. For `COCCN1CCC(CNC(=O)C2(c3ccccc3)CCOCC2)C1` (configuration not stated), the INHIBITION came out at 5.9%. In the case of `Cc1ccc2[nH]c(C(=O)N3CCCC3Cn3cccn3)cc2c1` (configuration not stated), the INHIBITION is given as 16.8%. The result for `CS(=O)(=O)NCC1CCCN(C(=O)c2cccc(F)c2)C1` (configuration not stated) reads 38.5%. For `CC(=O)N1CCn2c(COCc3csc(C)n3)cnc2C1C` (configuration not stated) the value was -14.8%. For `Cc1c(CS(C)(=O)=O)cccc1NCCCC1CCCC1` the value was 74.8%; for `CN(C)CCNC(=O)Cc1cccc(I)c1`, 1.75%. For the compound `CCc1nc(C2CCCN2C(=O)c2cc(C3CC3)[nH]n2)no1` (configuration not stated), the INHIBITION is listed as 9.32%. For `Cc1ccc(N2CC[C@@H]3[C@@H](CO[C@H]3CNC(=O)c3ccco3)C2)nn1` the value was 57.1%; for `CC(C)c1nnsc1CN1CCc2[nH]nc(-c3ccc(Cl)cc3)c2C1`, 50.1%. For `NC(=O)C1CN(C(=O)Nc2ccccc2N2CCCCCC2)CCO1` (configuration not stated), the INHIBITION is given as -22.7%. With `Cn1ncc2c1CN(C(=O)Cc1ccccn1)CC2COCC1CC1` (configuration not stated), the INHIBITION was 64.9%.

For the compound `C=C(C)COc1ccc(C(=O)N(C)C(C)c2ccon2)cc1` (configuration not stated), the INHIBITION was -1.38%.

In the case of `CN(C)c1nccnc1C1CCN(C(=O)C2(C)CCCCN2C)CC1` (configuration not stated), the INHIBITION was 28.6%.

Consider `O=C(NCCCn1cccn1)c1nc2ccccc2[nH]1`, for which the INHIBITION was 15.7%. Take `COc1c(C2CCCN2CC(=O)Nc2cc(C)nn2C)c(C)nn1C` (configuration not stated): the INHIBITION is given as 23.5%. In the case of `CN1CCC(Cc2cc(Nc3ncccn3)ncn2)CC1`, the INHIBITION was 62.6%. The result for `CC(C)CSCCN1CCN(S(C)(=O)=O)CC1` reads 45.3%. For `Cn1ccnc1C(NCc1ccc(Br)cc1)c1ccccc1` (configuration not stated), the INHIBITION is recorded as -32.9%.

Consider `Cc1cnn(CCNCC(O)COc2ccc3ccccc3c2)c1` (configuration not stated), for which the INHIBITION is 17.4%. On to `CCN(C)C(=O)CCC(=O)c1cccs1`, for which the INHIBITION is listed as 40.2%. Regarding `CN1CCC(c2n[nH]c(=O)n2CC2CCCCC2)CC1`, the INHIBITION worked out at 40.6%. The result for `O=C(c1ccccn1)N1CCn2cnc(COCC3CC3)c2C1` reads 19.7%. Consider `Cn1ccnc1CN1CCCN(C(=O)c2ccc3ccccc3c2)CC1`, for which the INHIBITION is 27.8%. The result for `Cc1ncsc1CN1C[C@@H]2COC[C@]2(CNC(=O)c2ccco2)C1` reads 14.8%.

On to `Cc1cc(C)n(-c2ccc(C(=O)NCC(CO)Cc3cccs3)cc2)n1` (configuration not stated), for which the INHIBITION stood at 23.9%. For `Cn1cc(NS(=O)(=O)CCOc2ccc(F)cc2)cn1` the value was -15.29%; for `Cc1cnc(CNC(=O)C2CCOc3ccccc3C2)cn1` (configuration not stated), -3.83%. For the compound `CC[C@@H]1C[C@H](C(F)(F)F)n2nc(C3CCN(S(=O)(=O)CC)CC3)cc2N1`, the INHIBITION stood at 46%. With `CC(C)Cc1cc(C(=O)N2CCC[C@H]2C(=O)N2CCOCC2)on1`, the INHIBITION worked out at 68%. The result for `COc1cnc(CSc2nnc(C)s2)cc1OCC(N)=O` reads 34.2%; that for `CC1c2ncc(Cn3cccn3)n2CCN1S(=O)(=O)C1CC1` (configuration not stated), 30.3%. Regarding `CCC(=O)N1CCN(S(=O)(=O)c2cccc(F)c2)[C@H]2CS(=O)(=O)C[C@H]21`, the INHIBITION was found to be 32.2%. The result for `Cc1ccc(C(=O)Nc2cc(C(N)=O)ccc2N2CCCCC2)cc1F` reads 69.3%; that for `COc1nccnc1-c1cc(NC2CCNCC2)nc2[nH]ccc12`, -2.69%; that for `Cc1ccc(NC2CCN(C(=O)c3ccc4c(c3)CCC4)CC2)nn1`, 18.2%. As to `CCC1CN(C(=O)c2ccc(O)cn2)CCC(=O)N1Cc1ccccc1` (configuration not stated), the INHIBITION came out at 66.8%. For `Cc1noc(C)c1C(=O)NCc1ccc(N2CCC(C)CC2)nc1` the value was 74.9%. The result for `CCCn1nc(C)c(C(=O)N(C)[C@@H]2CC[C@@H](OC)[C@@H]2O)c1C` reads 40.65%; that for `CC(NC(=O)N1CCSC(C)(C)C1)c1noc(-c2ccccc2)n1` (configuration not stated), 38.3%. The result for `CCOCc1ccccc1NC(=O)NC1CCN(CC(F)(F)F)C1` (configuration not stated) reads 38.3%; that for `CCc1nc(C2CCCN2C(=O)c2c[nH]c(C)n2)no1` (configuration not stated), 26.1%.

With `Cc1nn(C)cc1-c1cncn1CCc1ccc2c(c1)OCCO2`, the INHIBITION is given as 27.6%.

With `CSC(C)CCN1CCC(n2cc(C3CCCCC3)nn2)CC1` (configuration not stated), the INHIBITION is reported as 67.7%.

Consider `Cc1nc(CN(C)C2CCCN(c3cccnn3)C2)oc1C` (configuration not stated), for which the INHIBITION is listed as -21.8%. The result for `CN(C)C(=O)CO[C@H]1CN(Cc2ccoc2)[C@@H]2COC[C@H]12` reads 39.5%.

Regarding `Cc1nc(CN2CCC23CCN(Cc2ccco2)CC3)cs1`, the INHIBITION is given as 49.4%. As to `C=C(C)COc1cccc(CNCc2nc3ccccc3c(=O)[nH]2)c1`, the INHIBITION was 28.5%. For `CN1CCCCC1Cc1nc2c(cc1C(N)=O)CCC2` (configuration not stated) the value was -107%; for `CN1CCN(C[C@@H]2OC[C@H]3CN(CCc4ccccc4)CC[C@H]32)CC1`, -40%; for `CC(C)(C)NC(=O)c1cccc(CN2CCS(=O)(=O)CC2)c1`, 47.3%. For `COCCN(C)C[C@@H]1CN(C(=O)C(C)(C)c2ccccc2)C[C@@H]1CO` the value was 60.6%; for `Cc1cnn(CC2CCCCN2Cc2cc(C)no2)c1` (configuration not stated), 4.245%. On to `CC1CN(C(=O)c2cccc(OCc3cscn3)c2)CCO1` (configuration not stated), for which the INHIBITION stood at 39.75%.

`O=C1CCCN1CCCN1CCCC1Cn1cccn1` (configuration not stated): the INHIBITION is on record as 24.6%. For `CCC1CCCN(S(=O)(=O)c2cnc3onc(C)c3c2)C1` (configuration not stated), the INHIBITION was found to be 9%. Consider `CC(C)(C)n1ncc2c1CCCC2NCc1cccc2c1OCCO2` (configuration not stated), for which the INHIBITION turned out to be 35.9%. Take `CC(C)c1noc(CCNC(=O)N2CCC(O)(C(F)(F)F)C2)n1` (configuration not stated): the INHIBITION worked out at 36.5%. The result for `Cc1ccc(C(=O)NCC(O)c2cccc(F)c2)c(=O)[nH]1` (configuration not stated) reads 52.5%; that for `CC(C)c1nc(C2CCCN2CCS(C)(=O)=O)no1` (configuration not stated), 31.5%. As for `Cc1nccn1-c1ncccc1NC(=O)CCOCC(C)C`, the INHIBITION came to 4.66%. In the case of `CC(C)CS(=O)(=O)CC(=O)NC(C)(C)c1cccc(F)c1`, the INHIBITION is listed as 52.2%.

Consider `COC(=O)CCNC(=O)c1cccc(C(=O)N(C)c2ccccc2)c1`, for which the INHIBITION is given as 43.4%.

Regarding `Cc1cc(S(C)(=O)=O)c(C)c(S(=O)(=O)NCC2CCCO2)c1` (configuration not stated), the INHIBITION came to 48.4%.

The values are drawn from ChEMBL document CHEMBL4513216, “Probing the Open Global Health Chemical Diversity Library for Multistage-Active Starting Points for Next-Generation Antimalarials” (ACS Infect Dis, 2020).
